Source: PubChem BioAssay AID1259417 (TB Discovery Research, Infectious Disease Research Institute, 2018)
Hit rate of the full screen: of about 1,100 compounds, about 760 (69%) were called active. How the calls were made is not given here. So high a share suggests a set chosen from earlier hits. This is one part of the list.

Experiment: M. tuberculosis growth inhibition, HTS (AID 1259417);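 further: bacteria grown with compound for 5 days at 37 °C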
Conditions: stronger effect = higher value, concentration not given here
[1] = M. tuberculosis DsRed fluorescence growth inhibition
[2] = M. tuberculosis growth inhibition

| Structure (SMILES) | inhibition [1] | inhibition [2] |
| --- | --- | --- |
| COC(=O)CSc1ccnc2cc(Cl)ccc12 | 27% (active) | 74.4% |
| O=C(CCSc1ccccc1)Nc1nnc(-c2ccc3c(c2)CCCC3)o1 | 20.9% (inactive) | 26.4% |
| CC1CCN(CCNC(=S)Nc2ccc(F)cc2)CC1 | 0.916% (inactive) | -24% |
| Cc1ccc(C)c(N=Nc2nc3ccccc3n2C)c1 | 100% (active) | 99.1% |
| COC(=O)c1c(NC(=O)c2cc(OC)cc(OC)c2)sc2c1C(C(=O)OC)CC2 (stereo unspecified) | -0.558% (inactive) | -13.8% |
| Cc1cccc(-n2nc([N+](=O)[O-])c(=NCCC3=CCCCC3)n2O)c1 | 101% (active) | 54.8% |
| O=C(Nc1nnc(-c2ccc(Cl)s2)o1)C1CCCCC1 | 49.3% (active) | 59.3% |
| COc1cc2cc(-c3nc4ccccc4[nH]3)c(N)nc2cc1OC | 93.9% (active) | 94% |
| CCOc1ccc(NCCC(=O)c2cccs2)cc1 | -0.257% (inactive) | -9.66% |
| Cn1c(Sc2ccc([N+](=O)[O-])c3cccnc23)nnc1-c1ccccc1 | 12% (inactive) | 20.3% |
| O=C(c1cccs1)N(CCCn1ccnc1)c1nc2c(Cl)cccc2s1 | 91.1% (active) | 98.4% |
| CCC1CCCCN1C(=S)NC(=O)c1ccc(F)cc1 (stereo unspecified) | 7.93% (inactive) | 0.813% |
| O=C(CSc1nnc(Cc2ccccc2)o1)Nc1ccc2c(c1)OCO2 | 5.38% (inactive) | -1.39% |
| O=C(/C=C/c1ccco1)Nc1nc(-c2ccccn2)cs1 | 88.5% (active) | 89% |
| O=S1(=O)C=C(Sc2nnc(-c3ccccc3)o2)c2ccccc21 | 100% (active) | 101% |
| Cc1ccc(-c2csc(-c3ccc(O)cc3)n2)cc1 | 3.54% (inactive) | 28.7% |
| COc1cccc(C=NNc2nc(=O)[nH]nc2C)c1O | 91.7% (active) | 94.9% |
| COC(=O)COc1ccc2c(=O)c(Oc3ccccc3)c(C)oc2c1 | 77.7% (active) | 88.9% |
| CC(C)C(=O)Nc1nnc(-c2ccc(Br)cc2)o1 | 23.4% (active) | 38.6% |
| COC(=O)c1c(NC(=O)c2c(F)c(F)c(F)c(F)c2F)sc2c1CCC2 | 98.2% (active) | 95.8% |
| CCOC(=O)c1ccc(NC(=O)C=Cc2ccc([N+](=O)[O-])s2)cc1 | 52.9% (active) | 80.2% |
| COc1cc(OC)cc(C(=O)NC(=S)N2CCCCCC2)c1 | 3.24% (inactive) | -3.75% |

| Structure (SMILES) | inhibition [1] | inhibition [2] |
| --- | --- | --- |
| c1ccc(-c2nnc(SCc3nnc(-c4cccs4)o3)o2)cc1 | -2.64% (inactive) | -5.86% |
| COC(=O)c1ccc2nc(C)cc(Nc3ccc(OCc4ccccc4)cc3)c2c1 | 92.1% (active) | 99.7% |
| Cc1cc(=O)oc2cc(OCC(=O)OC3CCCCC3)ccc12 | 36.4% (active) | 72.1% |
| COc1ccc(-c2nsc(SCC(=O)NCC3CCCO3)n2)cc1 (stereo unspecified) | 95.7% (active) | 76.1% |
| O=C1Nc2ccccc2/C1=N/N=C/C1=C(N2CCOCC2)C(=C\c2ccccc2)/CC1 | -1.05% (inactive) | -11.8% |
| O=C(Nc1nnc(-c2cccs2)o1)c1cccc(C(F)(F)F)c1 | 1.3% (inactive) | 6.76% |
| CSc1nc2ccc(NC(=O)C3CC(=O)N(Cc4ccccc4)C3)cc2s1 (stereo unspecified) | 10.7% (inactive) | 22.1% |
| C=CCOC(=O)COc1ccc2c(-c3cc4ccccc4oc3=O)cc(=O)oc2c1 | 37.7% (active) | 60.7% |
| Cc1cccc(Nc2nnc(SCC(=O)Nc3cccnc3Cl)s2)c1 | 3% (inactive) | 14.2% |
| C=CCc1cc(C)ccc1OCCCCn1ccnc1 | 99.4% (active) | 100% |
| Cc1cccc(-n2c(N)cc(=O)nc2SCC(=O)Nc2nc(-c3ccccc3)cs2)c1 | -2.92% (inactive) | -16.5% |
| Clc1cccc(Nc2nc(NCc3ccco3)c3ccccc3n2)c1 | 41.8% (active) | 5.69% |
| Cc1ccc2nc(NNC(=O)c3cc4ccccc4oc3=O)sc2c1 | -1.04% (inactive) | 10.6% |
| Cc1ccc(-c2nc3c(cnn3-c3ccccc3)c(=O)o2)cc1 | 4.19% (inactive) | -0.344% |
| CCOC(=O)COc1ccc2ccccc2c1C=C(C)[N+](=O)[O-] | 24% (inactive) | 10.8% |
| O=C1NN=C2C1=NC1(CCCCC1)Cc1ccccc12 | 99.4% (active) | 99% |
| Cc1cccc(OCc2nnc(SCC(=O)OC3CCCCC3)o2)c1 | 82.9% (active) | 94.9% |
| O=C(Nc1nnc(-c2ccc(Br)cc2)o1)c1ccccc1F | 80.9% (active) | 94.2% |
| Cc1ccc(Oc2cc(NC(=O)CCCn3nc(C)c([N+](=O)[O-])c3C)cc([N+](=O)[O-])c2)cc1 | 0.414% (inactive) | -13.5% |
| COC(=O)COc1ccc(NC(=O)COc2ccc(C)cc2C)cc1 | 99.4% (active) | 99.7% |
| Cc1cc2c(cc1C)N(Cc1ccc(C(C)(C)C)cc1)C1=NCCCN12 | 95% (active) | 99.7% |
| Cc1cccc(N2CCN(c3ncnc4sc5c(c34)CCCC5)CC2)n1 | 7.93% (inactive) | -17.2% |

| Structure (SMILES) | inhibition [1] | inhibition [2] |
| --- | --- | --- |
| CCOC(=O)COc1ccc2c(C)c(-c3ccc(OC)c(OC)c3)c(=O)oc2c1 | 10.3% (active) | 36.5% |
| COc1nc(SC)nc2sc3c(c12)CCC3 | 98.3% (active) | 99.3% |
| Cc1ccc(C(=O)Nc2nnc(C3=COCCO3)o2)cc1 | 11.3% (inactive) | -5.11% |
| Clc1ccc(OCCCCn2ccnc2)cc1Cl | 100% (active) | 99.3% |
| CCCC(=O)Nc1cccc(-c2nc3ccccc3c(=O)o2)c1 | 29.1% (active) | 52% |
| O=C(Oc1cccc2cccnc12)c1ccc(Cl)c(S(=O)(=O)N2CCOCC2)c1 | 100% (active) | 101% |
| O=C(Nc1nnc(-c2cc(Cl)ccc2Cl)o1)c1ccc(Cl)cc1Cl | 11.8% (inactive) | 9.57% |
| CCOC(=O)c1ccc(NC(=O)CSc2nnc(-c3ccc(OC)cc3)o2)cc1 | 18.2% (active) | 56.7% |
| COc1ccc(-c2nnc(SCC(=O)Nc3ccc([N+](=O)[O-])cc3)o2)cc1 | 23.1% (active) | 88.8% |
| CCOC(=O)c1cc(CC)sc1NC(=O)c1cc2ccccc2oc1=O | 23.7% (active) | 60.6% |
| C#CCOCCOCCOCCNc1nc(N2CCN(C(=O)[C@H](Cc3cc4ccccc4[nH]3)n3cc([C@@H](N)CC(C)C)nn3)CC2)nc(N2CCN(C(=O)[C@H](Cc3cc4ccccc4[nH]3)n3cc([C@@H](N)CC(C)C)nn3)CC2)n1 | 68% (active) | 50.3% |
| CCOC(=O)c1c(NC(=O)C2COc3ccccc3O2)sc2c1CC(C)(C)NC2(C)C (stereo unspecified) | 29.1% (inactive) | -2.75% |
| O=C(Nc1cccc(Br)c1)c1ccc(-c2ccc(Cl)cc2)o1 | 8.23% (inactive) | 21% |
| COc1ccc(Cc2nnc(SCC(=O)NCc3ccco3)o2)cc1 | 32.4% (active) | 54.8% |
| COCCn1nnnc1C(c1cc2cc(OC)ccc2[nH]c1=O)N1CCC(Cc2ccccc2)CC1 (stereo unspecified) | 6.25% (inactive) | -12.1% |
| O=C(CSc1ccc(Cl)cc1)Nc1ccc(Cl)c(C(F)(F)F)c1 | 0.0104% (inactive) | -15.8% |
| CC(=NNc1nc(=O)[nH]nc1C)c1ccccc1O | 98.6% (active) | 98.8% |
| CN1CCN(c2cc(-c3ccccc3)nc3c(C(F)(F)F)cccc23)CC1 | 93% (active) | 71% |
| CCOC(=O)COc1ccc2c3c(c(=O)oc2c1)CCCCC3 | 42.8% (active) | 74.2% |
| O=C(CC12CC3CC(CC(C3)C1)C2)Nc1ccc(F)c(Cl)c1 | 98.3% (active) | 95.1% |
| O=C(NC(=S)N1CCc2ccccc21)c1ccccc1 | 20.8% (inactive) | 20.4% |
| O=[N+]([O-])c1ccc(NCCNc2nc3ccccc3nc2N2CCOCC2)cc1 | 8.52% (inactive) | -3.69% |

| Structure (SMILES) | inhibition [1] | inhibition [2] |
| --- | --- | --- |
| O=C(Nc1nnc(C2=COCCO2)o1)c1ccc(F)cc1 | 17.6% (inactive) | 29.2% |
| Cc1ccc(C(C)C)cc1OCCCCn1ccnc1 | 100% (active) | 99.6% |
| COc1ccc(OCC(=O)Nc2ccc(I)cc2C)cc1 | 22% (active) | 56.8% |
| NNC(=O)c1ccc(-c2ccccc2Cl)o1 | -6.57% (inactive) | 6.08% |
| COc1ccc(N2CCN(Cc3nc(N)nc(Nc4ccc(C)c(Cl)c4)n3)CC2)cc1 | 27.3% (active) | 55.4% |
| COc1ccc(C2CC(c3c(-c4ccccc4)c4cc(Br)ccc4[nH]c3=O)=NN2C(=O)c2ccccc2)cc1 (stereo unspecified) | 9.47% (inactive) | 8.15% |
| NC1CCN(c2c(F)cc3c(=O)c(C(=O)O)cn(C4CC4)c3c2Cl)C1 (stereo unspecified) | 99.8% (active) | 100% |
| O=C(CCOc1ccccc1)Nc1nnc(-c2cc(Cl)ccc2Cl)o1 | 1.59% (inactive) | -1.65% |
| Cc1ccc(C(C)C)c(OCc2nn(CC(=O)c3ccc(OC(F)F)cc3)c3[n+]2CCCCC3)c1 | 100% (active) | 99.1% |
| CCOC(=O)C=CC(=O)Nc1nc(-c2ccccc2)cs1 | 41.3% (active) | 56% |
| CCc1cc(C(=O)OC)c(NC(=S)NCc2ccc(Cl)c(Cl)c2)s1 | 96.8% (active) | 88.4% |
| Cc1ccc(-c2nnc(NC(=O)c3ccccc3Cl)o2)c(C)c1 | 24.1% (active) | 62.8% |
| Cc1ccc(C)c(-c2nnc(NC(=O)c3ccc([N+](=O)[O-])o3)o2)c1 | 12.4% (inactive) | 1.93% |
| COc1ccc(CC2SC(=NN=Cc3ccccc3O)NC2=O)cc1 (stereo unspecified) | 98.1% (active) | 97.1% |
| CCN(CC)c1ccc(NC(=O)c2ccc([N+](=O)[O-])o2)c(C)c1 | 98.8% (active) | 99.7% |
| O=C(Nc1nnc(-c2ccc(Cl)cc2)o1)c1ccccc1F | 82% (active) | 89.7% |
| CCOC(=O)Cc1c(C)nc2c(-c3cccc(Br)c3)c[nH]n2c1=O | 98.3% (active) | 97.9% |
| O=C(Oc1cccc2cccnc12)c1ccco1 | 101% (active) | 99.7% |
| Cc1cccc(NC(=S)NCCN2CCN(c3ccc(F)c(Cl)c3)CC2)c1C | 9.39% (inactive) | -14% |
| COc1ccc(CCNC(=S)N2CCN(CC=Cc3ccccc3)CC2)cc1OC | 20.3% (inactive) | 12.5% |
| COc1c(N2C[C@@H]3CCCN[C@@H]3C2)c(F)cc2c(=O)c(C(=O)O)cn(C3CC3)c12 | 101% (active) | 100% |
| Cc1cc(OC(=O)C2CC2)c2c3c(c(=O)oc2c1)CCCC3 | 22% (inactive) | 21.7% |
